Bioassay records as filed in PubChem.
The list is not random: actives were taken first. Their share in the collection is about 7.9%.
FMDV antiviral: antivirals against foot and mouth disease virus. FMDV antiviral cell-based qHTS. Potency, µM (series often up to 57.9 µM), for the others: at the top dose activity change, negative = inhibition, usual class: inhibitors. 410,000 compounds, 1.2% hits; calls by dose curve; tested in HEK293T cells; further: read-out not given here; potency means the concentration at half of the fitted maximal effect; nearly all actives have a fitted effect of over 45% in size
HCMV antiviral: blocks human cytomegalovirus replication; HFF cells, HCMV-luciferase reporter, 72 h; active compounds read low; activity change, negative = inhibition, % at 57.5 µM; 410,000 compounds, 4.5% hits; in the data active means activity change below about -60%; inconclusive means no clear call, values can overlap the other calls; inactive means above about -39%
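Cell-based, HFFs, 1000 cells/well, 16 h 37C; cpds in DMSO + HCMV-luc, MOI 1 PFU/cell; 72 h 37C; OneGlo luminescence after 5 min RT; norm. to buffer vs Salinomycin 10uM.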
Lassa entry inh: blocks Lassa virus binding to or entry into cells. Potency, µM (doses to about 37.9 µM), without a hit: at the highest dose activity change, negative = inhibition, most hits filed as inhibitors. 300,000 compounds, 1.2% hits. Lassa virus pseudotype entry inhibition, cell reporter. AID 540256; calls by dose curve; tested in HEK293 cells; further: potency means the concentration at half of the fitted maximal effect; nearly all actives have a fitted effect of over 50% in size
MARV entry inh: Marburg virus entry inhibition; Marburg virus pseudotyped entry inhibition, cell reporter; Potency, µM (doses to about 37.8 µM), inactives show at the highest dose activity change, negative = inhibition, most hits filed as inhibitors; 300,000 compounds, 1.8% hits; AID 540276; calls by dose curve; tested in HEK293 cells; further: potency means the concentration at half of the fitted maximal effect
HCV inh: inhibitors of hepatitis C virus infection; Huh7.5.1 HCVcc-Cre infection, luciferase reporter, 44 h; Potency, µM (series often up to 41.8 µM), without a hit: at the top dose activity change, negative = inhibition, most hits filed as inhibitors; 340,000 compounds, 3.4% hits; AID 651820; active means well fitted inhibition curve with a large enough effect; inconclusive means small, poorly fitted or top-dose-only effect, or another doubt; inactive means no such curve, though single readings can be large or run the other way; further: potency means the concentration at half of the fitted maximal effect
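Reporter virus HCVcc-Cre (~0.5 moi) infects cells exposed to compound; seeding density 1,000 cells/well with 4 h settling beforehand. Luminescence, 15 sec read, taken 44 h post-infection following a 15 min RT substrate incubation.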
Active calls of the source: *; ? = inconclusive; . = no result shown; ! = not confirmed by another sample; [ ] = another dose, or the depositor's remark. On the % scale 0 is the no-effect control and ±100 the full control effect.

SMILES	FMDV antiviral	HCMV antiviral	Lassa entry inh	MARV entry inh	HCV inh
CCOC(=O)N1CCC(NC(=O)c2cnc3n(c2=O)CCS3)CC1	-8%	-61*	.	.	17%
COC(=O)c1c(NC(=O)CCCOc2ccc(C(C)(C)C)cc2)sc2c1C(C(=O)OC)CC2 (stereo not given)	35µM*	-84*	?	.	.
CCOc1cc(NC(=S)NCC2CCCO2)c(OCC)cc1NC(=O)c1ccc(C)cc1 (stereo not given)	-7%	51	-3%	-1%	?
Fc1ccccc1CNCc1ccc2c(c1)OCO2	0%	42	.	.	5%
CCC(=O)Nc1ccc(C2C(=O)c3ccccc3C2=O)cc1	20µM*	147	?	10µM*	2.8µM*
COCCCNC(=S)N1CCN(c2nc(C)nc3sc4c(c23)CCCC4)CC1	-23%	?	.	.	10µM*
O=C(CN1CCOCC1)Nc1nc(-c2ccc(Cl)cc2)cs1	?	-26	7.1µM*	?	22µM*
CC(C)c1ccc(Nc2ncc3c(n2)CCN(C(=O)Nc2ccc(F)c(Cl)c2)C3)cc1	?	-75*	.	.	.
Cc1ccc(N2CCN(C(=O)c3cnn(-c4ccc(C)c(C)c4)c3C3CCNCC3)CC2)c(C)c1	-13%	-97*	?	.	.
CCN(CC)CCNC(=O)C1CCN(S(=O)(=O)c2c(C)noc2/C=C/c2ccccc2F)CC1	-2%	-78*!	?	.	5.6µM*
COc1ccccc1C1CN(Cc2cccc(OCCO)c2)Cc2ccccc2O1 (stereo not given)	0%	.	.	.	.
COc1ccc(C(=O)c2cnc3ccc(C)cc3c2S(=O)(=O)c2ccccc2)cc1	13%	-98*	.	?	.
CCC(C)(C)NC(=O)C(c1ccc(F)cc1)N(Cc1cccc(OC)c1)C(=O)c1cnccn1 (stereo not given)	9%	-32	-3%[46.1 µM]	15%[46.1 µM]	7%
Cc1nc(-c2cccc(S(=O)(=O)N3CCCCC3)c2)cs1	4%	-40	-26%	?	0%
COc1ccc(-c2csc(NC(=O)c3cccc(N4C(=O)CCC4=O)c3)n2)cc1C	?	?	0%	6%	.
Cn1c(=O)c2c(ncn2Cc2ccc(Cl)cc2)n(C)c1=O	?	-36	?	?	?
O=C(COc1ccc(C(=O)NCc2cccnc2)cc1)Nc1cccc(C(F)(F)F)c1	?	-38	-21%	?	?
Cc1cccc(C)c1OC(=O)c1ccccc1	11%	8	-16%[46.1 µM]	-5%[46.1 µM]	3%
O=C(COC(=O)c1ccc(OC(F)F)cc1)NCCCN1CCCC1=O	-13%	-15	.	.	1%
COc1cccc2c1NC1(c3ccccc3)c3ccccc3-n3nncc3CN1C2=O (stereo not given)	.	-4	.	.	.
Cc1ccc(Sc2c(O)c3ccccc3n(C)c2=O)cc1	-13%	1	-1%	?	-16%
COc1ccccc1N1CCN(C(=O)C(Sc2ccccc2)c2ccccc2)CC1 (stereo not given)	?	16	?	6.3µM*	11µM*
CC1=C(C(=O)Nc2cccc(C(F)(F)F)c2)C2(CCN(C(C)C)CC2)OC1=O	-18%	2	?	.	.
CCN(CC)S(=O)(=O)c1ccc(C(=O)/C=C/c2ccc(-c3ccc([N+](=O)[O-])cc3)o2)cc1	-11%	6	.	.	-14%
C[C@H]1CC[C@H]2C(=O)NC[C@H](O)CN2[C@H]1c1ccc(Br)cc1	.	.	.	-10%[14.2 µM]	.
SMILES	FMDV antiviral	HCMV antiviral	Lassa entry inh	MARV entry inh	HCV inh
Nc1c(Br)cc2c3c(cccc13)-c1ccccc1-2	18%	-33	25%	-13%	2.8µM*
O=C(NCCc1nnc2n1CCN(Cc1ccc(F)cc1)CC2)c1ccc(F)cc1	-10%	.	.	.	.
CCn1cc([N+](=O)[O-])c(C(=O)N2N=C(c3ccc(OC)cc3OC)CC2c2ccccc2O)n1 (stereo not given)	-7%	24	?	-12%	-7%
O=C(c1cccnc1)C1CCCN(Cc2ccc3c(c2)CN(C(=O)c2cccs2)CCO3)C1 (stereo not given)	-5%	.	.	.	.
CCCc1nnc(SCC(=O)N2CCOCC2)n1CC1CCCO1 (stereo not given)	-5%	-68*	?	1%[46.1 µM]	21%
Cn1c(COc2ccccc2)nnc1SCCSc1nnc(COc2ccccc2)n1C	-18%	-65*	-7%	2%	?
Cc1cccc(-c2nc(-c3ccncc3)no2)c1	34%	77	10µM*	?	?
Cn1c2ccccc2c2cc(C(=O)NNC(=O)CCl)sc21	16µM*	-21	-18%	?	?
CC[n+]1c(/C=C/C=C/N(C(C)=O)c2ccccc2)sc2ccccc21	?	?	-28%	?	?
Cc1ccc(C(=O)Nc2cccc(-c3nc(CNC(=O)c4cccc(N(C)C)c4)c(C)o3)c2)s1	3%	.	.	.	.
CN(C)Cc1ccccc1-c1cc(N(C)Cc2ccco2)ncn1	-13%	.	.	.	.
COC(=O)[C@@H]1[C@H](CCc2ccccc2)NC(=O)N(Cc2ccccc2)[C@H]1C	.	.	?	-24%[14.2 µM]	.
O=S(=O)(Nc1nc2ccccc2nc1Nc1ccc(N2CCOCC2)cc1)c1cc(Cl)ccc1Cl	-21%	-23	?	7.3µM*	?
CC(=O)OCC#CCSc1nnc(-c2cccc(Br)c2)o1	16%	-9	-1%[46.1 µM]	-11%[46.1 µM]	.
CN(C)S(=O)(=O)N(CC(=O)Nc1ccccc1)c1ccccc1	-20%	-16	-3%	-3%	4%
COc1ccc(CNC(=O)CSc2ncc(S(=O)(=O)c3ccc(C)c(Cl)c3)c(=O)[nH]2)cc1	-5%	8	21%[46.1 µM]	.	.
O=C(CC1c2ccccc2C=C(c2ccsc2)N1c1ccc(-c2cccnc2)cc1)C1CC1 (stereo not given)	0%	-79*	.	.	.
O/N=C/c1ccc(-c2cc(Cl)ccc2Cl)o1	0%	-62*	3%	-1%	?
O=C(CCc1ccc(O)cc1)c1c(O)cc(O)cc1O	2%	-14	?	?	-22%[8.37 µM]
CN=C(c1ccco1)n1c(=S)nc(-c2ccco2)n(C)c1=S	7%	73	7%	-2%[46.1 µM]	11µM*
C=CCn1c(SCC(=O)Nc2ccccc2OC)nnc1-c1ccccn1	?	18	?	?	7.9µM*
CN(c1ccccc1)S(=O)(=O)c1ccc(Cl)c(C(=O)NC2=NCCS2)c1	-21%	-101*	.	.	?
O=C(N/N=C/c1ccoc1)c1ccc(Cl)cc1	0%	-75*	.	.	1%
COc1cc(C#Cc2c(-c3cncn3C)n(C)c3ccc(-c4ccc(CN5CCOCC5)cc4)cc23)cc(OC)c1	-25%	-10	.	.	11µM*
CCC(C)(C)C(=O)Nc1cc([N+](=O)[O-])ccc1F	-20%	-18	5%	?	-3%
Cc1nc2ncnn2c(C)c1CCC(=O)Oc1ccccc1	17%	-60*	1%	11%	19%
